Molecules are shown by their SMILES. About 5,100 (32%) of roughly 16,000 compounds were called active. Roughly 25% stayed inconclusive and do not appear here. The call rests on the fitted dose curve; in most records, active means well fitted curve in the direction sought with a large enough effect; inconclusive means small, poorly fitted or top-dose-only effect, or effect the other way; inactive means no such curve, though single readings can be large or run the other way. The list shows a part of the results.
On the % scale 0 is the no-effect control and ±100 the full control effect.

Sequence of Cytochrome P450 3A4 (Homo sapiens) (P08684 whole entry, looked up): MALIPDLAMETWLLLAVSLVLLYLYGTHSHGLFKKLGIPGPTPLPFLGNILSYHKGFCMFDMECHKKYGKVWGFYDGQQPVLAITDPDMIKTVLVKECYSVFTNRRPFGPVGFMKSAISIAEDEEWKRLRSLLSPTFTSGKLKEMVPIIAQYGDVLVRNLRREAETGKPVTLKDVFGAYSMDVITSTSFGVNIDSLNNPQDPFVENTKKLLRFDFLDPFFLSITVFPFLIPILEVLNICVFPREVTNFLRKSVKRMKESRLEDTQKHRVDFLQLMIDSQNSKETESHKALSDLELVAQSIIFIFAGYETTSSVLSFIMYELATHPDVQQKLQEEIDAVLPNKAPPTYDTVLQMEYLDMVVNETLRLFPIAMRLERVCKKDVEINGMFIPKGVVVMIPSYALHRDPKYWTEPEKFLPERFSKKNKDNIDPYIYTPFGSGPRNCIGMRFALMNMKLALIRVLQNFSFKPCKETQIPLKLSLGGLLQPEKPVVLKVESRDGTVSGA

The experiment addresses Cytochrome P450 3A4 (Homo sapiens) (UniProt P08684). Nature of the experiment: Cytochrome panel assay with activity outcomes. Particulars: recombinant CYP, pro-luciferin dealkylation, luminescence, p450-cyp3a4; series mostly up to 57.1 µM; activity, negative = inhibition: at the top concentration.
As to `Cc1nn(C(C)C(=O)Nc2ccc(Cl)cn2)c(C)c1[N+](=O)[O-]` (stereo unspecified), the AC50 is 15.8 µM (active).
With `O=C1CCCN1CC(CN1CCOCC1)Sc1nnnn1-c1ccccc1` (stereo unspecified), the concentration at half-maximal activity (AC50) is 15.8 µM (active).
Consider `O=c1cnc2cnc(Oc3cccc(Cl)c3)nc2n1C1CC1`, for which the “activity, negative = inhibition” value is 11.3% (inactive).
On to `CCOC(=O)c1c(NC(C)=O)sc2c(OC)cccc12`, for which the half-maximal activity concentration (AC50) is 2 µM (active).
`O=C(O)c1ccc(Sc2nnnn2-c2ccccc2)c([N+](=O)[O-])c1`: the activity, negative = inhibition was -2.88% [at 11.4 µM] (inactive).
Turning to `NC(=O)CNC(=O)[C@@H]1CC2(CC(c3cccc([N+](=O)[O-])c3)=NO2)CN1C(=O)c1ccccc1` (stereo partly specified), the activity, negative = inhibition is 8.44% [at 2.29 µM] (inactive).
The same measure, in the same setting: for `COc1ccc(-c2cc(C(=O)O)c3c(C)nn(-c4ccccn4)c3n2)cc1` the value was -12.3% (inactive); for `CCCOc1ccc(N2C(=O)CC(S/C(N)=N/N=C(\C)c3cccs3)C2=O)cc1` (stereo unspecified), 7.2% [at 2.29 µM] (inactive); for `COc1cccc(Nc2ncc3nc(-c4ccc(F)cc4)c(=O)n(C)c3n2)c1`, -16.2% (inactive).
Regarding `COc1cccc(N=Cc2c[nH][nH]c2=O)c1`, the AC50 is 14.1 µM (active).
As to `CS(=O)(=O)Nc1cccc(-c2nc(NCc3cccnc3)c3ccccc3n2)c1`, the AC50 is 2 µM (active).
On to `COc1ccc(C(N)=O)cc1NC(=O)c1cccc(F)c1`, for which the “activity, negative = inhibition” value was 7.69% (inactive).
`CCNCCCNCCCNCCCNCC`: the “activity, negative = inhibition” value was -3.22% (inactive).
For the compound `CC1CCCC(NC(=O)c2n[nH]c(=O)c3ccccc23)C1C` (stereo unspecified), the AC50 was 12.6 µM (active).
Turning to `O=c1nc(-c2ccccc2)cn[nH]1`, the “activity, negative = inhibition” value is 2.11% (inactive).
Take `CCCCCCCCCCCCCCCCCC(=O)O[C@H](CC(=O)O)C[N+](C)(C)C`: the “activity, negative = inhibition” value was -3.53% (inactive).
With `COc1ccc(NC(=O)OC(C)C)cc1`, the activity, negative = inhibition was -9.73% [at 2.29 µM] (inactive).
Regarding `COc1ccc2c3c([nH]c2c1)[C@@H]1C[C@@H]2[C@@H](C[C@H](O)[C@H](OC)[C@H]2C(=O)O)CN1CC3`, the activity, negative = inhibition is -7.07% [at 25.6 µM] (inactive).
On to `CCOC(=O)N/N=C1/C[C@@H](O)[C@@H](O)[C@@H]2[C@@H]3C(=O)N(CC)C(=O)[C@H]3CC[C@H]12`, for which the activity, negative = inhibition is -6.5% [at 11.4 µM] (inactive).
In the case of `O=C(O)[C@H]1CCCN(CCC=C(c2ccccc2)c2ccccc2)C1`, the AC50 entry was “inactive”.
Regarding `CCc1ccc(OCC(=O)NC(=S)Nc2ccc(F)cc2)c(Br)c1`, the activity, negative = inhibition is -0.136% [at 2.29 µM] (inactive).
On to `COc1ccc(-c2cc(C(F)(F)F)nc(N3CCOCC3)n2)cc1OC`, for which the AC50 was 15.8 µM (active).
On the same count and under the same terms, for `COc1cccc(-c2cncnc2NCc2ccc(OC)cc2OC)c1` the value was 0.501 µM (active).
`Cc1nc2c(n1C1CCCCC1)C(=O)c1ccccc1C2=O`: the AC50 was 14.1 µM (active).
With `Cc1ccc(NC(=O)C(=O)NCc2ccc(/C=C(/C#N)C(=O)NCc3cccnc3)o2)cc1`, the AC50 was 1.41 µM (active).
Turning to `Cc1cc(C(=O)Nc2c(C)n(C)n(-c3ccccc3)c2=O)c2ccccc2n1`, the “activity, negative = inhibition” value was -18.9% (inactive).

Source of the values: PubChem BioAssay AID1851 (National Center for Advancing Translational Sciences (NCATS), 2009).
